Results published in the supplement of paper PMC12819154, “High-throughput peptide-centric local stability assay extends protein–ligand identification to membrane proteins, tissues and bacteria” (Nature Structural & Molecular Biology, 2025).
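Further: lysate desalted by size exclusion to strip endogenous ATP, peptide intensities built from DIA-NN precursor signals, and peptides missing any value discarded before comparison.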

The targets below were run with Nc1ncnc2c1ncn2[C@@H]1O[C@H](COP(=O)(O)OP(=O)(O)OP(=O)(O)O)[C@@H](O)[C@H]1O [adenosine 5'-triphosphate] (assay: log2 fold change of tryptic peptide abundance, ligand vs vehicle (limited proteolysis) (log2 ratio); higher = more trypsin-susceptible (destabilized)). Conditions: ligand concentration: 5 mM; sample: E. coli desalted lysate; replicate design: treated before aliquoting.
Method: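 HT-PELSA: desalted E. coli K-12 BW25113 lysate (with 12 mM MgCl2) incubated with 5 mM ATP (pH 7) or water for 30 min at 25 C, then a 4 min trypsin pulse at 22 C. Peptides were quantified by DIA-MS (4 replicates). Value is the peptide log2 fold change (treated/control); negative = stabilized. Scale: negative = ligand-stabilized region.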
For “UniProt P36995 (peptide sequence: VTFSIESGAK, peptide start residue: 51)”, the log2 fold change was -0.289.
For “UniProt P0AD19 (peptide sequence: GLAMGTASHALGTAR, peptide start residue: 178)”, the log2 fold change was -0.978.
Work on “UniProt P09053 (peptide sequence: ILAEEIERAWAESH, peptide start residue: 404)” yielded a log2 fold change of -0.817.
In the case of “UniProt Q47129 (peptide sequence: LDADLPMVQLSHR, peptide start residue: 141)”, the log2 fold change is reported as -1.3.
In the case of “UniProt Q46856 (peptide sequence: IDAAIAATR, peptide start residue: 323)”, the log2 fold change is reported as -1.68.
With “UniProt P77689 (peptide sequence: INSLAMPVKNEVCDTR, peptide start residue: 270)” the log2 fold change was 1.09.
“UniProt Q46857 (peptide sequence: DLADKYGK, peptide start residue: 204)” gave a log2 fold change of -0.885.
In the case of “UniProt P15034 (peptide sequence: QNLTAPATMIDWRPVVHEMR, peptide start residue: 155)”, the log2 fold change is reported as -0.448.
Target “UniProt P37025 (peptide sequence: VVWLGMR, peptide start residue: 87)” has a log2 fold change of -0.685.
“UniProt P0A6H5 (peptide sequence: VQAIEKNR, peptide start residue: 113)” showed a log2 fold change of 1.65.
Work on “UniProt P06612 (peptide sequence: ADHIYLATDLDREGEAIAWHLR, peptide start residue: 103)” yielded a log2 fold change of -1.02.
“UniProt P0ADA3 (peptide sequence: IATMGSTGTSSTR, peptide start residue: 346)” showed a log2 fold change of 0.385.
Work on “UniProt P00760 (peptide sequence: LKSAASLNSR, peptide start residue: 113)” yielded a log2 fold change of 0.367.
With “UniProt P0ADM4 (peptide sequence: EGTYPGTR, peptide start residue: 32)” the log2 fold change was -0.36.
“UniProt P76206 (peptide sequence: FEFGPGVR, peptide start residue: 152)” showed a log2 fold change of 1.15.
“UniProt P05041 (peptide sequence: APFSAFLR, peptide start residue: 239)” was tested, and the log2 fold change was 0.459.
“UniProt P68398 (peptide sequence: EVPVGAVLVHNNR, peptide start residue: 27)” was tested, and the log2 fold change was 0.483.
For “UniProt P76196 (peptide sequence: VVEQLLAMR, peptide start residue: 47)”, the log2 fold change was -0.864.
“UniProt P37617 (peptide sequence: DEQAAEEPQASR, peptide start residue: 113)” showed a log2 fold change of 2.93.
Target “UniProt P34209 (peptide sequence: MTGDNPDAPR, peptide start residue: 166)” has a log2 fold change of -0.261.
For “UniProt P06149 (peptide sequence: VRDIEADTPAR, peptide start residue: 232)”, the log2 fold change was -1.35.
For “UniProt P15254 (peptide sequence: QALIDANLR, peptide start residue: 169)”, the log2 fold change was -0.778.
“UniProt P31665 (peptide sequence: QEVSQEFAQR, peptide start residue: 262)” was tested, and the log2 fold change was -0.678.
“UniProt P76257 (peptide sequence: GQPLVVEAGTGTGK, peptide start residue: 38)” gave a log2 fold change of -0.82.
“UniProt P06709 (peptide sequence: VKWPNDLYLQDR, peptide start residue: 171)” gave a log2 fold change of -0.523.
For “UniProt P0ACX3 (peptide sequence: NLGVEEVVAK, peptide start residue: 75)”, the log2 fold change was 0.583.
“UniProt P03817 (peptide sequence: FGAIGIGSR, peptide start residue: 85)” showed a log2 fold change of 0.339.
Work on “UniProt P29013 (peptide sequence: SREEYLQSQVNMLWR, peptide start residue: 204)” yielded a log2 fold change of -0.636.
Work on “UniProt P55135 (peptide sequence: RLSDSPER, peptide start residue: 69)” yielded a log2 fold change of -0.744.
“UniProt P77522 (peptide sequence: IMPTATNAR, peptide start residue: 392)” was tested, and the log2 fold change was 1.07.
“UniProt P15005 (peptide sequence: LAYLLTGEK, peptide start residue: 214)” gave a log2 fold change of -1.01.
With “UniProt P0AD57 (peptide sequence: QRAEEEADKAIAALQVLPDTPWR, peptide start residue: 286)” the log2 fold change was 0.56.
“UniProt P69789 (peptide sequence: LYSKAEYK, peptide start residue: 48)” was tested, and the log2 fold change was -1.96.
“UniProt P52108 (peptide sequence: KKLLDNAAEPYR, peptide start residue: 211)” gave a log2 fold change of 0.266.
For “UniProt P07821 (peptide sequence: TLLHPLSLTFPAGK, peptide start residue: 25)”, the log2 fold change was -1.16.
For “UniProt P08373 (peptide sequence: VNGNAGSFFKNPVVSAETAK, peptide start residue: 223)”, the log2 fold change was 0.267.
Target “UniProt P0A7Y8 (peptide sequence: KGVADLDNR, peptide start residue: 91)” has a log2 fold change of 0.915.
“UniProt P30014 (peptide sequence: TAVLFCEIVNR, peptide start residue: 190)” gave a log2 fold change of -2.04.
For “UniProt P77306 (peptide sequence: TLSPEDLR, peptide start residue: 123)”, the log2 fold change was 0.57.
With “MurF (peptide sequence: VVALTGSSGK, peptide start residue: 102) (UniProt P11880)” the log2 fold change was -1.5.
